Wnt act: Wnt/beta-catenin pathway activation. Wnt/beta-catenin reporter cell assay, activator, plate reader. activation, % at 9.35 µM. actives 1.2% (n = 300,000). AID 743398; in the data active = activation above about 30%, passing the limit was not always enough; inconclusive = no clear call, values can overlap the other calls;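 also: 0% = neutral control wells and 100% = positive control wells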
MITF act: activators of MITF-driven TRPM1 promoter activity in SK-MEL-5 cells; actives 0.75% (n = 300,000); SK-MEL-5 TRPM1-promoter luciferase, 24 h; % of positive control, neutral wells = 0; activation, % at 12.5 µM; AID 588334;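 active = mean activation of at least 80% with every replicate also reaching 80%; inconclusive = mean reaches 80% but some replicate falls short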;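 also: 0% = neutral control wells and 100% = parthenolide positive control wells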
C2C12 statin: protects C2C12 myotubes from simvastatin toxicity; ATP luminescence, 48 h; scaled: DMSO 0, geranylgeraniol control 100; rescue of ATP level, % at 7.49 µM; actives 0.78% (n = 330,000); AID 602340;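 active = mean ATP rescue above about 67%, or every replicate alone reaching that limit, limit read from the data, passing the limit was not always enough; inconclusive = no clear call, values can overlap the other calls; inactive = mean under the limit and some replicate under it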;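 also: myotubes were challenged with 10 µM simvastatin during compound exposure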
Rtt109 Vps75: C. albicans Rtt109 histone acetyltransferase inhibition | Q5AAJ8 | purified Rtt109/Vps75, ThioGlo CoA-SH fluorescence, 4 h | inhibition, % at 34.9 µM | actives 0.16% (n = 330,000) | AID 540336;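 active = inhibition of at least 50% in every replicate; inconclusive = best replicate reaches 50% inhibition but some replicates fall short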
Target sequence (Q5AAJ8 whole entry, looked up): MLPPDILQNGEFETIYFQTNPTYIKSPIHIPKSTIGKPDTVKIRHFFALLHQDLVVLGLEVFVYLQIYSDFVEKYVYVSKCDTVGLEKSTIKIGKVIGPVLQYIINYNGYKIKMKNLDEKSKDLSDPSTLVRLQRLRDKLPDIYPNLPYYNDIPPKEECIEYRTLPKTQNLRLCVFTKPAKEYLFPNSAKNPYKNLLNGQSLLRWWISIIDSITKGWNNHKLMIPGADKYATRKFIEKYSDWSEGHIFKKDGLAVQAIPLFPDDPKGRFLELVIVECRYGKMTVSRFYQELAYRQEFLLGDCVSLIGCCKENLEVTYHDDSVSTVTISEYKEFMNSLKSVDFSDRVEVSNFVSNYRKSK
esBAF inh: blocks esBAF chromatin remodeling in mouse ES cells. Bmi1-luciferase knock-in reporter, 24 h; 100% = twice the neutral-well signal. reporter increase, % at 12.5 µM. actives 2% (n = 350,000). AID 602393; in the data active = activation above about 40%; inconclusive = no clear call, values can overlap the other calls;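 also: 0% = median of the plate's neutral control wells and 100% = double that signal; a rise in the Bmi1 reporter signal indicates esBAF inhibition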
An asterisk follows results filed as active; ? = inconclusive; · = no result shown. This is a sample that favours compounds with a hit; in the whole collection about 3.1% have one here.

SMILES | Wnt act | MITF act | C2C12 statin | Rtt109 Vps75 | esBAF inh
COc1ccccc1N1CCN(C(=O)c2ccc(S(=O)(=O)N3CCCCCC3)cc2)CC1 | · | -10.6 | 126.9* | 5.8 | 1.4
Cc1ccccc1NS(=O)(=O)c1cccc(-c2nnc(-c3ccccc3)o2)c1 | · | · | 1.8 | 10.2 | -0.2
CC(C)NC(=O)N(C)C[C@@H]1Oc2c(NC(=O)c3nc4ccccc4s3)cccc2C(=O)N([C@@H](C)CO)C[C@@H]1C | · | · | · | · | 3.5
CC1CCN(C(c2ccccc2)c2nnnn2C(C)(C)C)CC1 (stereo not given) | -2.1 | · | 105.7* | 6.0 | -8.3
COC(=O)Cc1ccc(NC(=O)c2ccc(Br)o2)cc1 | 8.8 | 48.2 | -2.4 | 5.4 | 56.8*
CSc1ccccc1-c1nnc(-c2ccccc2)o1 | · | 78.0 | -4.1 | 4.6 | 42.7*
COCC(=O)Nc1ccc2c(c1)[C@H]1C[C@@H](CC(=O)NCc3cc(F)ccc3F)O[C@@H](CO)[C@H]1O2 | · | · | -1.5 | · | -2.1
Cc1cc(C)n(-c2ccc(C(=O)Nc3nc4ccccc4s3)cc2)n1 | ? | 56.5 | · | -16.5 | 43.7*
COc1ccc(/C(N)=N/OC(=O)/C=C/c2ccccc2)cc1 | ? | 27.1 | -4.0 | · | 26.9
Cn1c(CCNC(=O)c2ccccc2)nc2cc(NC(=O)c3ccco3)ccc21 | 13.0 | · | -9.5 | -3.0 | 22.3
Cc1nn(-c2cc(N3CCCCC3)ccc2[N+](=O)[O-])c(=O)c2ccccc12 | · | 11.9 | · | -3.5 | ·
CCn1c(CNC(C)=O)nnc1SCC(=O)c1ccc(Br)cc1 | · | -8.9 | -5.2 | 10.0 | -3.3
COC(=O)c1c(C)noc1-c1cc(C)on1 | · | 4.0 | 101.7* | -6.4 | 4.0
CC(=O)Nc1ccc(Nc2nc(-c3cc4ccccc4oc3=O)cs2)cc1 | -0.1 | · | -2.0 | 1.1 | 90.4*
O=C(C[C@H]1CC[C@@H]2[C@H](COC[C@H](O)CN2Cc2nccs2)O1)NCc1ccc(F)cc1 | · | · | 21.7 | · | -3.1
Cn1ccnc1SCC(=O)Nc1ccc2ccccc2c1 | · | 47.5 | -3.6 | · | -0.8
O=C(COc1cccc(C(F)(F)F)c1)Nc1ccc(S(=O)(=O)N2CCCC2)cc1 | -4.4 | 2.8 | 115.6* | -5.2 | -2.7
C[C@H]1CN([C@@H](C)CO)S(=O)(=O)c2ccc(C3=CCCCC3)cc2O[C@@H]1CN(C)S(=O)(=O)c1cn(C)cn1 | · | · | 6.6 | · | -0.6
Cc1ncsc1C(=O)Nc1nc2c(s1)CCCC2 | 23.7 | 7.3 | · | -3.6 | ·
O=C1c2ccccc2NC(c2ccc(-c3ccc(F)cc3)o2)N1O (stereo not given) | ? | 71.2 | 1.0 | 6.4 | 41.1*
O=C(CSc1nnc(-c2cccnc2)o1)Nc1ccccc1Br | 2.0 | · | 18.0 | -2.0 | 18.6
CN(C)C(=O)[C@H]1[C@H](CO)[C@H]2Cn3c(ccc(-c4cccc(F)c4)c3=O)[C@H]2N1C(=O)c1ccccn1 | · | · | 5.6 | · | 2.5
CCOC(=O)CSc1nc2ccc(C)cc2cc1C#N | -1.3 | 133.9* | 1.9 | -6.0 | 71.3*
COc1ccccc1-n1cc2ccc([N+](=O)[O-])cc2n1 | 18.5 | 59.4 | · | 0.4 | ·
COc1cc(/C=N/Nc2nc3ccccc3[nH]2)ccc1O | -2.0 | 55.0 | 0.2 | 0.2 | 47.0*
SMILES | Wnt act | MITF act | C2C12 statin | Rtt109 Vps75 | esBAF inh
CC(=O)N1CCN(c2nc(-c3ccco3)c3c(c2C#N)CC(C)(C)SC3)CC1 | -0.2 | · | -2.7 | 0.3 | -2.9
CC(=O)c1cc(Cl)ccc1OCC(=O)NC1CCCC1 | -3.4 | 50.1 | 7.9 | -3.6 | 52.0*
N/C(=N\OC(=O)c1ccccc1Cl)c1ccc(Cl)cc1 | · | 45.1 | · | -5.9 | ·
COc1cc(/C=N/NC(=O)c2ccccc2O)ccc1OCC(=O)Nc1ccccc1 | -0.9 | 66.4 | 5.1 | 11.0 | 18.9
C[C@H](CO)N1C[C@H](C)[C@H](CN(C)S(=O)(=O)c2cn(C)cn2)OCCCC[C@H](C)Oc2ccc(NS(=O)(=O)c3cccs3)cc2C1=O | · | · | 1.4 | · | -14.7
COC(=O)C[C@@H]1CC[C@@H]2[C@H](COC[C@@H](O)CN2S(=O)(=O)c2ccc(F)cc2)O1 | · | · | -0.9 | · | 1.7
O=C(C1CCOCC1)N1[C@H](CO)[C@@H]2c3ccccc3NC[C@@H]21 | · | · | -7.7 | · | 3.3
c1ccc(Nc2ncnc3c2oc2ccccc23)cc1 | 29.0 | 11.4 | -12.8 | 8.3 | 87.7*
N#C/C(=C1\CCCN1)c1ccc2ccccc2n1 | · | -5.0 | 76.8* | 1.8 | 8.3
C=CCn1c(COc2cccc3cccnc23)nnc1SCC(=O)O | -1.5 | -1.0 | 105.3* | -5.3 | 0.9
COCC(=O)Nc1ccc2c(c1)C(=O)N(C)C[C@H](OC)[C@@H](C)CN(Cc1cc(F)ccc1F)[C@H](C)CO2 | · | · | -4.3 | · | 1.1
CCCCOc1ccc(C(=O)N=c2sccn2C)cc1OC | 36.7* | ? | -4.9 | 15.6 | 57.3*
C[C@@H]1CN([C@@H](C)CO)S(=O)(=O)c2ccc(-c3ccccc3)cc2O[C@@H]1CN(C)C(=O)Cc1ccccc1 | · | · | -83.3 | · | 0.3
C[C@H](CO)N1C[C@H](C)[C@@H](CN(C)C(=O)Nc2cccc(F)c2)Oc2ncc(C3=CCCCC3)cc2C1=O | · | · | -4.1 | · | 0.3
COc1cccc(-c2cc3nc(NCc4ccc5occc5c4)n(C)c(=O)c3s2)c1 | 29.5 | · | -6.8 | · | 61.0*
CO[C@@H]1CN(C)C(=O)c2cc(NC(=O)C3CCC3)ccc2OC[C@@H](C)N(C)C[C@@H]1C | · | · | 3.1 | · | -6.0
COc1ccc(NC(=S)Nc2ccc(OC)cc2OC)c(OC)c1 | 2.8 | 4.1 | · | 3.3 | ·
c1ccc(-c2ncc(CN3CCN(c4ccccn4)CC3)[nH]2)cc1 | -3.5 | -1.9 | 79.0* | 4.0 | 1.6
O=C(N/N=C/c1ccc(OC(=O)c2ccccc2)cc1)c1cccc(O)c1 | 46.9* | 16.1 | · | -5.1 | ·
CC(CC(=O)Nc1ccc2c(c1)OCO2)c1ccccc1 (stereo not given) | 5.9 | 41.3 | 12.4 | -7.2 | 17.3
Cc1nc(N2CCN(C(=O)c3ccco3)CC2)nc2c1C(=O)CCC2 | 19.1 | 41.0 | -0.1 | 0.3 | 40.9*
Cc1noc(C)c1S(=O)(=O)Nc1ccc2c(c1)CC(=O)N([C@@H](C)CO)C[C@H](C)[C@@H](CN(C)Cc1ccc(Cl)c(Cl)c1)O2 | · | · | 78.6* | · | 4.8
CCC(=O)NCCc1nc2cc(NC(=O)c3ccc(Cl)cc3)ccc2n1C | 37.3* | 122.9* | -12.0 | 11.6 | 30.4
CC1(C)OC2OC(C(=O)N/N=C/c3ccccc3F)C3OC(C)(C)OC3C2O1 (stereo not given) | -5.8 | 1.2 | 103.5* | -1.6 | -1.3
Cc1cccc(/C(N)=N/OC(=O)c2cccnc2)c1 | 32.7* | 49.5 | · | -2.1 | ·
SMILES | Wnt act | MITF act | C2C12 statin | Rtt109 Vps75 | esBAF inh
Cc1ccc(NC(=O)C(c2ccccc2)N2CCN(CC(=O)N3CCOCC3)CC2)cc1 (stereo not given) | 33.1* | 22.2 | 12.6 | -6.5 | 23.7
CCCNC(=O)N[C@@H]1CC[C@@H](CC(=O)N2CCN(C)CC2)O[C@H]1CO | · | · | -7.0 | · | 0.0
CCN(CC)C(=O)C1CCN(Cc2cn(C)nc2-c2ccc(Oc3ccccc3)cc2)CC1 | 54.2* | -10.7 | · | 1.7 | ·
Cc1ccc(S(=O)(=O)Nc2ccc3c(c2)C(=O)N([C@H](C)CO)C[C@H](C)[C@H](CN(C)C(=O)c2ccncc2)OCCCC[C@H](C)O3)cc1 | · | · | 13.2 | · | 6.8
C[C@@H](NC(=O)C[C@@H]1C[C@H]2c3cc(NC(=O)c4cccnc4)ccc3O[C@H]2[C@@H](CO)O1)c1ccccc1 | · | · | -2.6 | · | 0.0
CCCn1c(C)cc(C(=O)Cn2nnc3ccccc3c2=O)c1C | 46.3* | 67.0 | · | -4.8 | ·
CCC(C)N(C)Cc1cccc(C2(O)CCN(S(=O)(=O)c3ccc(F)cc3)CC2)c1 (stereo not given) | · | 13.9 | 122.7* | -3.3 | -6.0
